Laboratory results published in PubChem BioAssay AID1159580 (chemical genetic matrix, 2015).
Hit rate of the full screen: of about 5,500 compounds, about 2,000 (36%) were called active. About 18% were inconclusive and are not listed. Cut-off read from the data, not from the text of the source: active = normalized growth mostly below about 0.91 (no sharp cut-off); inconclusive = no clear call, values can overlap the other calls; inactive = mostly above about 0.92. The list shows a part of the results.

Test: chemical genetic growth profiling, strain panel (AID 1159580);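 note: tested at 20 µM; growth read once vehicle control cultures reached saturation at 30 °C; 1 = growth at the plate median or of vehicle wells; lower values mean less growth of the strain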
Conditions: growth OD

Measured: normalized growth

COc1ccc2c(c1)C1(C)CCC(=O)CC1CC2 (stereo not drawn)
inactive: S. cerevisiae deletion strains, locus YAL021C, strain ccr4, active compounds read low 1.01 | S. cerevisiae deletion strains, locus YAL026C, strain drs2, active compounds read low 1.04 | S. cerevisiae deletion strains, locus YAL030W, strain snc1, active compounds read low 1 | S. cerevisiae deletion strains, locus YBL061C, strain skt5, active compounds read low 1.01 | S. cerevisiae deletion strains, locus YBR009C, strain hhf1, active compounds read low 1.01 | S. cerevisiae deletion strains, locus YBR021W, strain FUR4, active compounds read low 0.976 | S. cerevisiae deletion strains, locus YBR023C, strain chs3, active compounds read low 1.01 | S. cerevisiae deletion strains, locus YBR171W, strain sec66, active compounds read low 1.01 | S. cerevisiae deletion strains, locus YBR229C, strain ROT2, active compounds read low 0.994 | S. cerevisiae deletion strains, locus YBR231C, strain swc5, active compounds read low 1.04 | S. cerevisiae deletion strains, locus YBR279W, strain paf1, active compounds read low 1 | S. cerevisiae deletion strains, locus YCL011C, strain gbp2, active compounds read low 1.01 | S. cerevisiae deletion strains, locus YCL016C, strain dcc1, active compounds read low 1 | S. cerevisiae deletion strains, locus YCL029C, strain bik1, active compounds read low 0.986 | S. cerevisiae deletion strains, locus YCL061C, strain MRC1, active compounds read low 1.01 | S. cerevisiae deletion strains, locus YCL069W, strain vba3, active compounds read low 1 | S. cerevisiae deletion strains, locus YCR088W, strain abp1, active compounds read low 1.01 | S. cerevisiae deletion strains, locus YDL005C, strain med2, active compounds read low 1.01 | S. cerevisiae deletion strains, locus YDL035C, strain GPR1, active compounds read low 1.01 | S. cerevisiae deletion strains, locus YDL040C, strain nat1, active compounds read low 0.999 | S. cerevisiae deletion strains, locus YDL074C, strain BRE1, active compounds read low 1.02 | S. cerevisiae deletion strains, locus YDL101C, strain DUN1, active compounds read low 0.998 | S. cerevisiae deletion strains, locus YDL134C, strain PPH21, active compounds read low 0.947 | S. cerevisiae deletion strains, locus YDL185W, strain tfp1, active compounds read low 0.989 | S. cerevisiae deletion strains, locus YDL192W, strain arf1, active compounds read low 0.989 | S. cerevisiae deletion strains, locus YDR001C, strain nth1, active compounds read low 1.01 | S. cerevisiae deletion strains, locus YDR069C, strain doa4, active compounds read low 1.02 | S. cerevisiae deletion strains, locus YDR101C, strain arx1, active compounds read low 1 | S. cerevisiae deletion strains, locus YDR137W, strain rgp1, active compounds read low 0.967 | S. cerevisiae deletion strains, locus YDR150W, strain NUM1, active compounds read low 0.991 | S. cerevisiae deletion strains, locus YDR159W, strain sac3, active compounds read low 1.06 | S. cerevisiae deletion strains, locus YDR162C, strain NBP2, active compounds read low 1 | S. cerevisiae deletion strains, locus YDR195W, strain ref2 1.04 | S. cerevisiae deletion strains, locus YDR297W, strain sur2, active compounds read low 1.02 | S. cerevisiae deletion strains, locus YDR318W, strain mcm21, active compounds read low 0.988 | S. cerevisiae deletion strains, locus YDR334W, strain swr1, active compounds read low 1 | S. cerevisiae deletion strains, locus YDR335W, strain msn5, active compounds read low 1.01 | S. cerevisiae deletion strains, locus YDR388W, active compounds read low 0.989 | S. cerevisiae deletion strains, locus YDR392W, strain spt3, active compounds read low 0.996 | S. cerevisiae deletion strains, locus YDR502C, strain sam2, active compounds read low 0.977 | S. cerevisiae deletion strains, locus YEL003W, strain gim4, active compounds read low 1.01 | S. cerevisiae deletion strains, locus YEL037C, strain rad23, active compounds read low 1.02 | S. cerevisiae deletion strains, locus YEL061C, strain CIN8 (second series), active compounds read low 1.01 | S. cerevisiae deletion strains, locus YEL061C, strain CIN8, active compounds read low 0.993 | S. cerevisiae deletion strains, locus YER015W, strain faa2, active compounds read low 1.01 | S. cerevisiae deletion strains, locus YER016W, strain bim1, active compounds read low 1 | S. cerevisiae deletion strains, locus YER110C, active compounds read low 0.979 | S. cerevisiae deletion strains, locus YER111C, strain swi4, active compounds read low 1.01 | S. cerevisiae deletion strains, locus YER155C, strain BEM2 (second series), active compounds read low 1.02 | S. cerevisiae deletion strains, locus YER155C, strain BEM2, active compounds read low 0.988 | S. cerevisiae deletion strains, locus YER167W, strain BCK2, active compounds read low 0.999 | S. cerevisiae deletion strains, locus YFR010W, strain ubp6, active compounds read low 1.02 | S. cerevisiae deletion strains, locus YGL078C, strain dbp3, active compounds read low 0.982 | S. cerevisiae deletion strains, locus YGL086W, strain mad1, active compounds read low 0.98 | S. cerevisiae deletion strains, locus YGL167C, strain pmr1, active compounds read low 1.01 | S. cerevisiae deletion strains, locus YGL173C, strain kem1, active compounds read low 1.01 | S. cerevisiae deletion strains, locus YGL227W, strain vid30, active compounds read low 1.01 | S. cerevisiae deletion strains, locus YGL240W, strain doc1, active compounds read low 1.01 | S. cerevisiae deletion strains, locus YGL248W, strain PDE1, active compounds read low 0.971 | S. cerevisiae deletion strains, locus YGL253W, strain hxk2, active compounds read low 1.03 | S. cerevisiae deletion strains, locus YGR135W, strain pre9, active compounds read low 0.965 | S. cerevisiae deletion strains, locus YGR252W, strain gcn5, active compounds read low 0.96 | S. cerevisiae deletion strains, locus YHR013C, strain ard1, active compounds read low 1.05 | S. cerevisiae deletion strains, locus YHR027C, strain rpn1, active compounds read low 1.03 | S. cerevisiae deletion strains, locus YHR030C, strain SLT2, active compounds read low 0.993 | S. cerevisiae deletion strains, locus YHR079C, strain IRE1 (second series), active compounds read low 0.991 | S. cerevisiae deletion strains, locus YHR094C, strain hxt1, active compounds read low 0.984 | S. cerevisiae deletion strains, locus YHR129C, strain ARP1, active compounds read low 0.993 | S. cerevisiae deletion strains, locus YHR142W, strain chs7, active compounds read low 1.02 | S. cerevisiae deletion strains, locus YHR200W, strain rpn10, active compounds read low 0.985 | S. cerevisiae deletion strains, locus YIL066C, strain RNR3, active compounds read low 1.01 | S. cerevisiae deletion strains, locus YIL073C, strain SPO22, active compounds read low 0.994 | S. cerevisiae deletion strains, locus YIL125W, strain kgd1, active compounds read low 0.987 | S. cerevisiae deletion strains, locus YIR030C, strain dcg1, active compounds read low 0.983 | S. cerevisiae deletion strains, locus YJL092W, strain hpr5, active compounds read low 1.01 | S. cerevisiae deletion strains, locus YJL095W, strain BCK1 (second series), active compounds read low 1.01 | S. cerevisiae deletion strains, locus YJL095W, strain BCK1, active compounds read low 0.953 | S. cerevisiae deletion strains, locus YJL115W, strain asf1, active compounds read low 1.02 | S. cerevisiae deletion strains, locus YJL129C, strain trk1, active compounds read low 1.01 | S. cerevisiae deletion strains, locus YJL134W, strain LCB3, active compounds read low 0.992 | S. cerevisiae deletion strains, locus YJL154C, strain vps35, active compounds read low 1.01 | S. cerevisiae deletion strains, locus YJL164C, strain tpk1, active compounds read low 1.01 | S. cerevisiae deletion strains, locus YJL166W, strain qcr8, active compounds read low 1.01 | S. cerevisiae deletion strains, locus YJL168C, strain set2, active compounds read low 0.989 | S. cerevisiae deletion strains, locus YJL187C, strain SWE1 (second series), active compounds read low 0.979 | S. cerevisiae deletion strains, locus YJL187C, strain SWE1, active compounds read low 1.01 | S. cerevisiae deletion strains, locus YJR043C, strain POL32, active compounds read low 1.03 | S. cerevisiae deletion strains, locus YKL009W, strain mrt4, active compounds read low 0.969 | S. cerevisiae deletion strains, locus YKL068W, active compounds read low 0.978 | S. cerevisiae deletion strains, locus YKL085W, strain MDH1 (second series), active compounds read low 0.984 | S. cerevisiae deletion strains, locus YKL085W, strain MDH1, active compounds read low 0.984 | S. cerevisiae deletion strains, locus YKL160W, strain elf1, active compounds read low 1 | S. cerevisiae deletion strains, locus YKR001C, strain vps1, active compounds read low 0.965 | S. cerevisiae deletion strains, locus YKR026C, strain gcn3, active compounds read low 1.01 | S. cerevisiae deletion strains, locus YKR091W, strain srl3, active compounds read low 1.01 | S. cerevisiae deletion strains, locus YLL001W, strain dnm1, active compounds read low 1.01 | S. cerevisiae deletion strains, locus YLL026W, active compounds read low 1 | S. cerevisiae deletion strains, locus YLL041C, strain sdh2, active compounds read low 1 | S. cerevisiae deletion strains, locus YLR027C, strain aat2, active compounds read low 1 | S. cerevisiae deletion strains, locus YLR039C, strain RIC1, active compounds read low 0.957 | S. cerevisiae deletion strains, locus YLR058C, strain SHM2, active compounds read low 0.996 | S. cerevisiae deletion strains, locus YLR102C, strain apc9, active compounds read low 0.98 | S. cerevisiae deletion strains, locus YLR221C, strain rsa3, active compounds read low 1.03 | S. cerevisiae deletion strains, locus YLR258W, strain gsy2, active compounds read low 1.02 | S. cerevisiae deletion strains, locus YLR262C, strain YPT6 (second series), active compounds read low 0.99 | S. cerevisiae deletion strains, locus YLR268W, strain sec22, active compounds read low 0.978 | S. cerevisiae deletion strains, locus YLR320W, strain mms22, active compounds read low 1.02 | S. cerevisiae deletion strains, locus YLR330W, strain CHS5, active compounds read low 0.986 | S. cerevisiae deletion strains, locus YLR342W, strain FKS1 (second series), active compounds read low 0.949 | S. cerevisiae deletion strains, locus YLR342W, strain FKS1, active compounds read low 1.01 | S. cerevisiae deletion strains, locus YLR357W, strain rsc2, active compounds read low 1.01 | S. cerevisiae deletion strains, locus YLR370C, strain arc18, active compounds read low 1 | S. cerevisiae deletion strains, locus YLR371W, strain rom2, active compounds read low 1 | S. cerevisiae deletion strains, locus YLR384C, strain iki3, active compounds read low 1.01 | S. cerevisiae deletion strains, locus YLR418C, strain cdc73, active compounds read low 0.962 | S. cerevisiae deletion strains, locus YML016C, strain PPZ1, active compounds read low 0.987 | S. cerevisiae deletion strains, locus YML032C, strain rad52, active compounds read low 0.996 | S. cerevisiae deletion strains, locus YML120C, strain ndi1, active compounds read low 0.996 | S. cerevisiae deletion strains, locus YML124C, strain tub3, active compounds read low 0.98 | S. cerevisiae deletion strains, locus YMR058W, strain fet3, active compounds read low 1.02 | S. cerevisiae deletion strains, locus YMR078C, strain ctf18, active compounds read low 0.985 | S. cerevisiae deletion strains, locus YMR125W, strain sto1, active compounds read low 0.994 | S. cerevisiae deletion strains, locus YMR129W, active compounds read low 1.01 | S. cerevisiae deletion strains, locus YMR205C, strain PFK2, active compounds read low 1.01 | S. cerevisiae deletion strains, locus YMR223W, strain ubp8, active compounds read low 0.975 | S. cerevisiae deletion strains, locus YMR231W, strain pep5, active compounds read low 1.01 | S. cerevisiae deletion strains, locus YMR263W, strain SAP30, active compounds read low 0.99 | S. cerevisiae deletion strains, locus YMR307W, strain GAS1, active compounds read low 1.04 | S. cerevisiae deletion strains, locus YNL067W, strain RPL9B, active compounds read low 0.974 | S. cerevisiae deletion strains, locus YNL071W, strain lat1, active compounds read low 1 | S. cerevisiae deletion strains, locus YNL209W, strain ssb2, active compounds read low 1.01 | S. cerevisiae deletion strains, locus YNL233W, strain BNI4, active compounds read low 0.971 | S. cerevisiae deletion strains, locus YNL248C, strain rpa49, active compounds read low 1.06 | S. cerevisiae deletion strains, locus YNL250W, strain rad50, active compounds read low 0.994 | S. cerevisiae deletion strains, locus YNL271C, strain bni1, active compounds read low 0.986 | S. cerevisiae deletion strains, locus YNL298W, strain CLA4, active compounds read low 0.982 | S. cerevisiae deletion strains, locus YNL307C, strain MCK1, active compounds read low 0.98 | S. cerevisiae deletion strains, locus YNL322C, strain KRE1 (second series), active compounds read low 0.995 | S. cerevisiae deletion strains, locus YNR049C, strain mso1, active compounds read low 1.04 | S. cerevisiae deletion strains, locus YNR052C, strain pop2, active compounds read low 0.986 | S. cerevisiae deletion strains, locus YOL006C, strain TOP1, active compounds read low 0.969 | S. cerevisiae deletion strains, locus YOL012C, strain htz1 0.718 | S. cerevisiae deletion strains, locus YOL147C, strain pex11, active compounds read low 0.988 | S. cerevisiae deletion strains, locus YOR001W, strain rrp6, active compounds read low 1.02 | S. cerevisiae deletion strains, locus YOR061W, strain CKA2, active compounds read low 1 | S. cerevisiae deletion strains, locus YOR069W, strain VPS5, active compounds read low 0.991 | S. cerevisiae deletion strains, locus YOR070C, strain gyp1, active compounds read low 1.02 | S. cerevisiae deletion strains, locus YOR080W, strain dia2, active compounds read low 1.01 | S. cerevisiae deletion strains, locus YOR083W, strain WHI5, active compounds read low 1.01 | S. cerevisiae deletion strains, locus YOR106W, strain vam3, active compounds read low 1.02 | S. cerevisiae deletion strains, locus YOR136W, strain idh2, active compounds read low 0.988 | S. cerevisiae deletion strains, locus YOR144C, strain elg1, active compounds read low 0.985 | S. cerevisiae deletion strains, locus YOR184W, strain ser1, active compounds read low 0.952 | S. cerevisiae deletion strains, locus YOR265W, strain rbl2, active compounds read low 0.987 | S. cerevisiae deletion strains, locus YOR270C, strain vph1, active compounds read low 1.07 | S. cerevisiae deletion strains, locus YOR290C, strain snf2, active compounds read low 0.981 | S. cerevisiae deletion strains, locus YOR316C, strain cot1, active compounds read low 0.992 | S. cerevisiae deletion strains, locus YPL051W, strain arl3, active compounds read low 1.02 | S. cerevisiae deletion strains, locus YPL055C, strain LGE1, active compounds read low 1.02 | S. cerevisiae deletion strains, locus YPL078C, strain atp4, active compounds read low 0.996 | S. cerevisiae deletion strains, locus YPL106C, strain sse1, active compounds read low 1.04 | S. cerevisiae deletion strains, locus YPL240C, strain hsp82, active compounds read low 0.986 | S. cerevisiae deletion strains, locus YPR119W, strain clb2, active compounds read low 0.984 | S. cerevisiae deletion strains, locus YPR141C, strain kar3, active compounds read low 0.96 | S. cerevisiae deletion strains, locus YPR163C, strain tif3, active compounds read low 0.97 | S. cerevisiae deletion strains, locus YPR167C, strain met16, active compounds read low 0.981 | S. cerevisiae deletion strains, strain wtn01, active compounds read low 0.98 | S. cerevisiae strains, strain wild type, active compounds read low 1
